Screening data as filed in PubChem.
CYP2C9 inh: blocks human cytochrome P450 2C9; P11712; CYP2C9 Supersomes, luciferin-H conversion, luminescence; inhibition, % at 5 µM; actives 20% (n = 96,000);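 active = blocking of liver enzyme CYP2C9 beyond about 50% at 5 µM, limit read from the data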
Target sequence (P11712 whole entry, looked up): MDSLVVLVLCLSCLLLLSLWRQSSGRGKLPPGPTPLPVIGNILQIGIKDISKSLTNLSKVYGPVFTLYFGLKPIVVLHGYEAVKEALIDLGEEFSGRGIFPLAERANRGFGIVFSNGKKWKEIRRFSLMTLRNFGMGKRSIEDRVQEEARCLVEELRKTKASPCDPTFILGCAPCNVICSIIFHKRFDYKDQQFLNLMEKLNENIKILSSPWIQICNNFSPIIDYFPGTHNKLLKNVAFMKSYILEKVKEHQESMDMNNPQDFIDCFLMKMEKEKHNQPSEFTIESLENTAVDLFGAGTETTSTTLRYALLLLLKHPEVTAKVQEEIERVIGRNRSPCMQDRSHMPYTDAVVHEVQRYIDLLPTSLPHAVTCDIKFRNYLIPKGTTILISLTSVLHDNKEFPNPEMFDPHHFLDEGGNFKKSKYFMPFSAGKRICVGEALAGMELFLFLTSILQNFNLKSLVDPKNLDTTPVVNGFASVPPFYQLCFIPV
PLK1 PBD inh: Plk1 (human) PBD binding inhibition; Plk1 PBD phosphopeptide binding, fluorescence polarization; actives 0.13% (n = 97,000); inhibition, %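 (tested at about 20 µM)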; AID 693; in the data active = inhibition above about 34%, passing the limit was not always enough
CYP2C19 act: increases human CYP2C19 enzyme activity. P33261. 96,000 tested, under 10 active. activation factor at 5 µM. AID 1025. recombinant CYP2C19, luciferin-H EGE luminescence; stronger effect = higher value; 0 = fully inhibited enzyme, 1 = untreated enzyme;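 active = activation factor of at least 2 at 5 µM in the primary screen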;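 note: 0 = wells with 2.5 mM tranylcypromine and 1 = vehicle-only wells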
CYP2C19 inh: inhibitors of human CYP2C19. CYP2C19 Supersomes, luciferin-H EGE luminescence, 30 min. inhibition, % at 5 µM. actives 21% (n = 96,000);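 active = CYP2C19 inhibition above a set limit at 5 µM in the primary screen, cut at about 50% in these data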;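 note: plate controls were negative control wells for no effect and 2.5 mM tranylcypromine positive control for full effect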
PLK1 inh: PLK1 (human) kinase inhibition; actives 0.53% (n = 97,000); P53350; recombinant PLK1 kinase, TR-FRET peptide phosphorylation; inhibition, % at 10 µM;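 active = inhibition of 50% or more in the single-concentration screen; inactive = inhibition below 50%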;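 note: 0% = DMSO max control and 100% = H-89 dihydrochloride min control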
CYP2C9 activ: CYP2C9 (human) activation; recombinant CYP2C9, luciferin-H conversion, luminescence; stronger effect = higher value; factor 1 = untreated enzyme, 0 = blocked; P11712; AID 1024; actives 1.4% (n = 96,000); activation factor at 5 µM;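 active = activation factor of 2 or more for CYP2C9 at a 5 µM dose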;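 note: 0 = sulfaphenazole-blocked wells and 1 = vehicle-only wells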
Starred values were filed as active, the others as inactive; . = no result given. In the library only some 28% were active in any assay of this set; here they are far more common.

SMILES	CYP2C9 inh	PLK1 PBD inh	CYP2C19 act	CYP2C19 inh	PLK1 inh	CYP2C9 activ
Cn1c(=O)c(C(=O)CN2CCCc3ccccc32)c(N)n(Cc2ccccc2)c1=O	92.8*	.	0.1	87.1*	.	0.1
COc1ccc(N2CC(C(=O)Nc3ncccc3C)CC2=O)cc1 (stereo not drawn)	21.7	-5.7	1	-1.5	-15.7	0.8
O=C(c1cn[nH]c1)c1cc(F)ccc1O	-7.4	1.9	0.9	8.5	19.2	1.1
COc1cccc(C(=O)Nc2ccc(NC(C)=O)cn2)c1	.	1.0	.	.	-1.9	.
Cc1cc(C)c(COCc2cc(/C=N/O)c(C)cc2C)cc1/C=N/O	8.4	-1.9	0.6	35.9	-5.5	0.9
CCn1nc(C)c(NS(=O)(=O)c2ccc(C)cc2)c1C	.	-32.8	.	.	-6.3	.
CN(C(=O)CSc1nnc2ccccn12)C1CCS(=O)(=O)C1 (stereo not drawn)	-33.6	-9.3	1	0.8	-8.0	1.3
COc1ccc(C(C)=O)cc1CN1C(=O)NC2(CCCCC2)C1=O	-6.3	-18.6	0.7	34.5	-2.7	1.1
CC(C)(C)C(=O)NC(Nc1cccc2cccnc12)C(Cl)(Cl)Cl (stereo not drawn)	54.1*	28.1	0.5	53.7*	-4.4	0.5
COc1ccc(OC)c(N(CC(=O)N2CCC(C)CC2)S(=O)(=O)c2ccc(OC)c(OC)c2)c1	39.0	4.5	0.8	16.0	-11.3	0.6
CC(C)(C)NS(=O)(=O)c1ccc(CCC(=O)Nc2cc(Cl)ccc2Oc2ccccc2)cc1	89.7*	-17.8	0.3	73.0*	-2.7	0.1
CCOC(=O)C1=NN(C(=O)Nc2cccc(C(F)(F)F)c2)C2C(=O)N(c3cccc(C(F)(F)F)c3)C(=O)C12 (stereo not drawn)	44.8	-3.3	0.6	35.2	-5.1	0.6
Cc1ccc(NC(=O)Cn2cccc2)cc1Cl	4.4	15.3	0.5	52.3*	-9.2	1
CCn1c(C)c(/C=N/Nc2nc3ccccc3s2)c2ccccc21	3.8	-2.9	0.8	16.7	-5.6	1
O=C1CC(c2ccccc2)Cc2nc(NCc3ccco3)ncc21 (stereo not drawn)	51.1*	2.0	0.5	45.4	-6.3	0.5
O=C(CSc1nc2ccccc2c(=O)n1NC(=O)Cc1ccccc1)NCc1ccccc1	92.8*	-20.2	0.5	46.1	-3.3	0.1
Cc1ccc(S(=O)(=O)NC(=NCC(=O)O)c2ccc(F)cc2)cc1	-4.8	-10.5	1.1	-14.6	-0.5	1
CSc1cccc(NS(=O)(=O)c2cccc3nsnc23)c1	64.3*	.	0.4	57.5*	.	0.4
CCCCSc1nc(C)c(C(C)=O)cc1C#N	29.1	-0.2	0.7	34.6	-13.8	0.7
Cc1csc(C(=O)O)c1-n1cccc1	15.7	28.7	0.9	5.5	54.5*	0.8
O=C1CCC(=O)N1OCCCOc1ccc2c(c1)CCC2	-10.2	7.6	0.9	6.2	-11.2	1.1
CC(C(=O)N1CCc2ccccc21)n1cccc1 (stereo not drawn)	-4.5	2.6	0.2	82.2*	1.9	1
Cc1onc(-c2c(F)cccc2Cl)c1C(=O)NCc1ccco1	15.2	6.1	0.7	32.4	6.0	0.8
O=C(COc1ccc(F)cc1)Nc1ccc(-n2cnnn2)cc1	25.0	8.4	0.2	76.3*	-8.6	0.8
O=c1c(-c2cccc3ccccc23)[n+]([O-])c2ccccc2n1O	75.0*	-18.8	1.1	-9.5	-8.7	0.3
SMILES	CYP2C9 inh	PLK1 PBD inh	CYP2C19 act	CYP2C19 inh	PLK1 inh	CYP2C9 activ
CC1(C)CC(=O)c2c(n(-c3cccc4ccccc34)ccc2=O)C1	11.0	-16.3	0.9	9.1	-40.1	0.9
CC(C)(C)C(=O)/C=C(N)/C=C/c1ccccc1	15.5	7.8	0.7	28.2	-12.3	0.8
CC1(C)NC(=O)N(CCOCCOc2ccc3ccccc3c2Br)C1=O	-3.6	-20.1	0.1	87.8*	-15.7	1
CCOC(=O)c1cc(C#N)c(Oc2ccccc2OC)nc1-c1ccccc1	64.4*	-6.1	0.6	42.4	-16.5	0.4
CC(C)C(C(=O)Nc1ccc2c(c1)OCCO2)N1C(=O)c2ccccc2C1=O (stereo not drawn)	49.3	14.0	0.8	22.5	-12.9	0.5
CCc1ccccc1N1CCN(S(=O)(=O)c2cc(OC)ccc2OC)CC1	98.7*	-9.1	0	100.0*	-5.1	0
C=C(C)CSc1nc2ncccc2[nH]1	-12.8	3.9	0.8	18.0	3.7	1.1
CNC(=O)COC(=O)c1cccnc1SC	-41.4	18.9	1.4	-39.5	-5.8	1.4
COCCNC(=O)C(C)N(c1ccc(Oc2ccccc2)cc1)S(C)(=O)=O (stereo not drawn)	1.2	-5.0	0.5	52.7*	-4.9	1
Cc1ccc(C(=O)CN(C(=O)c2ccc(Cl)cc2)N2C(=O)c3ccccc3C2=O)cc1	43.4	8.2	0.9	9.7	-7.5	0.6
COc1cc(NC(=O)c2cc(-c3cccnc3)nc3ccc(C)cc23)c(OC)cc1Cl	-10.0	7.5	1	-1.1	-12.4	1.1
CC1(c2ccc3noc(-c4ccc(Cl)cc4)c3c2)OCCO1	15.7	-3.5	0.7	34.6	-13.3	0.8
CCC1Oc2ccccc2N(CC(=O)NCCC2=CCCCC2)C1=O (stereo not drawn)	41.2	-1.9	0.1	89.3*	-9.0	0.6
CSc1ccccc1NC(=O)COc1ccc(S(=O)(=O)N2CCCC2)cc1	79.5*	-8.0	0.9	14.4	-12.5	0.2
CCOCCCNC(=O)C1CCCN1C(=O)NC1CCCCC1 (stereo not drawn)	1.3	5.6	1	-3.2	0.2	1
N#CC(C(=O)c1ccco1)c1ccccn1 (stereo not drawn)	27.6	11.6	1	-2.3	-8.4	0.7
CC(=O)c1cccc(NC2c3ccccc3C(=O)N2Cc2ccc3c(c2)OCO3)c1 (stereo not drawn)	61.1*	.	0.6	38.4	.	0.4
COc1ccc(/C(N)=N/OC(=O)c2cccc([N+](=O)[O-])c2)cc1	-5.8	7.9	1.1	-8.9	0.1	1.1
Cc1ccnc(SCCn2c(N3CC(C)CC(C)C3)nc3c2c(=O)n(C)c(=O)n3C)n1 (stereo not drawn)	41.2	2.8	0.8	19.1	0.4	0.6
CCOC(Cn1c(-c2ccc(OC)cc2)nc2ccccc21)OCC	85.8*	18.9	0.5	49.8	-13.8	0.1
COc1cc(/C=C2/S/C(=N/S(=O)(=O)c3ccccc3)NC2=O)c([N+](=O)[O-])cc1OC	99.1*	-11.5	0.9	6.8	46.7	0
CCN(CC)S(=O)(=O)c1ccc(NC(=O)Cn2c(=O)sc3ccccc32)cc1	70.4*	11.6	1.1	-6.7	-15.8	0.3
CCn1c(CNC(=O)c2ccco2)nnc1SCC(=O)Nc1cc(C(F)(F)F)ccc1Cl	1.5	16.7	0.7	31.7	-5.2	1
CCc1ccccc1NC(=S)NCc1ccc2c(c1)OCO2	-3.8	16.7	0.4	60.8*	-3.2	1
